Common to all, as to format: functional
In experiment [1] the target is Solute carrier family 2, facilitated glucose transporter member 1 (Homo sapiens) (UniProt P11166). Put plainly: ST_JUDE_LEISH: Cytotoxicity at 2uM final concentration against transgenic Leishmania Mexicana promastigotes LmGLUT1 that are glucose transport deficient and complemented with the human glucose transporter GLUT1. Activity is measured by DNA content using SYBR green in vitro.

Experiment [2] concerns the target Hexose transporter 1 (Plasmodium falciparum) (UniProt O97467). Put plainly: ST_JUDE_LEISH: Cytotoxicity at 2uM final concentration against transgenic Leishmania Mexicana promastigotes LmPfHT that are glucose transport deficient and complemented with the Plasmodium falciparum hexose transporter. Activity is measured by DNA content using SYBR green in vitro.
The target of experiment [3] is Glucose transporter (Leishmania mexicana) (UniProt O61059). Briefly: ST_JUDE_LEISH: Cytotoxicity at 2uM final concentration against transgenic Leishmania Mexicana promastigotes LmGT2 that are glucose transport deficient and complemented with the L. Mexicana glucose transporter 2. Activity is measured by DNA content using SYBR green in vitro.

A word on the inhibition: it is the change of the read-out against control, counted positive when it falls.

Sequence of Solute carrier family 2, facilitated glucose transporter member 1 (Homo sapiens) (P11166 whole entry): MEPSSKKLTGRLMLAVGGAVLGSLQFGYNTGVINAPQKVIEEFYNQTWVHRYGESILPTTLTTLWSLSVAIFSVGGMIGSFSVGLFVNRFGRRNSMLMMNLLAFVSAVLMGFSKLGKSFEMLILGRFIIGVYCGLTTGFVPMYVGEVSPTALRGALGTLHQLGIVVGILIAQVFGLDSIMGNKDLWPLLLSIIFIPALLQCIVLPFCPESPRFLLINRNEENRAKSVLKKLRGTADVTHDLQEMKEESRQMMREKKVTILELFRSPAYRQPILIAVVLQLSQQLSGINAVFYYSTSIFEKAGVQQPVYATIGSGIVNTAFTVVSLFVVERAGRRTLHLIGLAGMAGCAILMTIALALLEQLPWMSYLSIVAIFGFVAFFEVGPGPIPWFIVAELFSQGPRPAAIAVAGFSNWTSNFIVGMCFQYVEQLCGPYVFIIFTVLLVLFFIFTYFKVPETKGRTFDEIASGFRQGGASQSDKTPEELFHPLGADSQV

In the case of `CCCCCCCCn1c2c(c(=N)c3c1CCC3)CCC2`, the inhibition turned out to be 87.3% in experiment [1], 91.5% in experiment [2] and 89.9% in experiment [3].

With `Cc1ccc(O)cc1Nc1ccnc2cc(-c3cccc(CNCCS(C)(=O)=O)c3)ccc12`, the figures for the inhibition in experiment [1], in experiment [2] and in experiment [3] were 1.09%, 0.12% and -3.77%, respectively.

For `O=C(/C=C/c1ccc(Cl)c(Cl)c1)NCCCCCN1CCCC(CNC(=O)/C=C/c2ccccc2)C1` (stereo not given), the results for the inhibition in experiment [1], in experiment [2] and in experiment [3] were -0.59%, -0.44% and -0.59%, respectively.

Turning to `Fc1ccccc1C=NN=c1cc[nH]c2ccc(C(F)(F)F)cc12`, the inhibition is 3.03% in experiment [1], 3.13% in experiment [2] and 2.13% in experiment [3].

Consider `COc1ccc2cc(CNCCCCCCNCc3ccc4cc(OC)ccc4c3)ccc2c1`, for which the inhibition in experiment [1] came to 107%; in experiment [2], 107%; in experiment [3], 103%.

For the molecule `Cc1ccccc1C1CCN(C2CCC(NC(=O)/C=C/c3cc(C(F)(F)F)ccc3F)CC2)CC1` (stereo not given), the inhibition worked out at 2.67% in experiment [1], 2.98% in experiment [2] and 3.34% in experiment [3].

On to `CN1CCC(NCc2cccc(-c3ccc(S(=O)(=O)NCCc4ccccn4)c(F)c3)c2)CC1`, for which the inhibition in experiment [1] turned out to be 1.22%; in experiment [2], 0.03%; in experiment [3], 0.94%.

As to `Cc1ccc(-c2ccc3c(c2)C=C(C(=O)NC2CCN(CCNC(=O)c4cccs4)CC2)CCC3)cc1`, the inhibition in experiment [1] was 8.71%; in experiment [2], 2.81%; in experiment [3], 2.25%.

For `O=C(Nc1ccc(-c2ccc(-c3nc4ccccc4[nH]3)s2)cc1)Nc1ccc(F)c(F)c1F`, the inhibition was 0.57% in experiment [1], -1.5% in experiment [2] and -0.77% in experiment [3].

As for `CCCc1cc2c3c(N)nc(N)nc3ccc2n1C(CC)CC`, the inhibition in experiment [1] came to 46.3%; in experiment [2], 54.9%; in experiment [3], 42.6%.

With `CC(C)[C@H](NC(=O)c1ccc(O)c(-c2ccc(Cl)c(Cl)c2)c1)C(=O)NCCN1CCCC1`, the inhibition in experiment [1] was -0.22%; in experiment [2] it was -0.09%; in experiment [3], 0.36%.

Regarding `COc1cccc(CNC[C@@H](O)[C@H](Cc2ccccc2)NC(=O)c2cc(NC(C)C)cc(N3CCCCS3(=O)=O)c2)c1`, the results for the inhibition in experiment [1], in experiment [2] and in experiment [3] were -0.22%, 1.05% and 0.68%, respectively.

With `CN(C)CCC(O)(c1ccc(Br)cc1)c1cccnc1` (stereo not given), the inhibition in experiment [1] was 3.13%; in experiment [2] it was 2.98%; in experiment [3], 0.51%.

`O=C(Nc1cccc(CN2CCCN(Cc3ccc(O)cc3)CC2)c1)c1cccc(C(F)(F)F)c1`: the inhibition in experiment [1] is 10.5%; in experiment [2] it was 9.62%; in experiment [3], 11.3%.

With `CC(C)(C)CC(C)(C)c1ccc(O)c(C(=O)Nc2cccc([N+](=O)[O-])c2)c1`, the inhibition in experiment [1] is 1.48%; in experiment [2], 2.51%; in experiment [3] it was 1.44%.

Take `N#Cc1ccc(N2CCN(C(=O)c3cccc(-c4noc(C(F)(F)F)n4)c3)CC2)nc1`: the inhibition is 0.27% in experiment [1], 0.91% in experiment [2] and -0.23% in experiment [3].

For the molecule `CC(NC(=O)c1ccc(O)c(-c2ccc(Cl)c(Cl)c2)c1)C(=O)NCCN1CCOCC1` (stereo not given), the inhibition in experiment [1] is 1.85%; in experiment [2], 2.13%; in experiment [3], 3.62%.

As for `O=C(NC1CC1)c1cnc(N2CCC(Cc3ccccc3)CC2)c(Cl)c1`, the inhibition in experiment [1] is 0.75%; in experiment [2] it was -0.08%; in experiment [3], -0.03%.

As for `C[C@@H](NC(=O)NC(CCN1CCC2(CC1)CN(S(C)(=O)=O)c1ccccc12)c1ccc(Cl)c(Cl)c1)c1ccccc1` (stereo not given in full), the inhibition in experiment [1] was 0.39%; in experiment [2] it was 4.43%; in experiment [3], -3.56%.

With `COc1cccc(-c2cc(C(F)(F)F)n3ncc(C(=O)Nc4cc(Cl)ccc4O)c3n2)c1`, the inhibition in experiment [1] is 0.65%; in experiment [2], 1.53%; in experiment [3], -2.22%.

Turning to `COc1ccc(-c2cccc(NC(=O)c3ccccc3)c2)cc1CN1CCCN(C)CC1`, the inhibition is -2.02% in experiment [1], -2.26% in experiment [2] and 2.04% in experiment [3].

With `C=C[C@]1(C)C[C@@H](OC(=O)CNC[C@@H](O)CN2C[C@H](c3ccnc4ccc(OC)nc34)OC2=O)[C@@]2(C)[C@@H]3C(=O)CC[C@@]3(CC[C@@H]2C)[C@@H](C)[C@@H]1O`, the inhibition was found to be 2.09% in experiment [1], 1.68% in experiment [2] and 1.03% in experiment [3].

Consider `COc1cc(COc2c(C)nc(N)nc2N)cc(OC)c1OC`, for which the inhibition in experiment [1] is 5.98%; in experiment [2] it was 4.54%; in experiment [3] it was 4.97%.

For `CCn1cc2c3c(cc(C(=O)N[C@@H](Cc4ccccc4)[C@H](O)CNCc4cccc(OC)c4)cc31)N(C)S(=O)(=O)CC2`, the inhibition in experiment [1] is 1.89%; in experiment [2], 3.02%; in experiment [3], 2.18%.

Regarding `COc1cc(Cl)c(C)cc1-n1cc(C(=O)c2cc(Br)ccc2O)cc(C#N)c1=O`, the inhibition was -0.77% in experiment [1], -1.65% in experiment [2] and 0.03% in experiment [3].

As for `COc1ccc2ncc(F)c(CCN3CCC(NCc4cc(Br)c5c(c4)OCCO5)CC3)c2n1`, the inhibition in experiment [1] was 18.9%; in experiment [2], 31.4%; in experiment [3] it was 14.3%.

With `COc1cccc(NC(=O)Nc2ccc(C)c(-c3ccc(C(=O)Nc4ccncc4)cc3)c2)c1`, the results for the inhibition in experiment [1], in experiment [2] and in experiment [3] were -1.55%, -1.72% and -0.17%, respectively.

Regarding `CC1CCc2c(C(=O)N3CCc4ccccc4C3)csc2C1` (stereo not given), the inhibition in experiment [1] came to 1.39%; in experiment [2], 0.87%; in experiment [3], 0%.

For the molecule `CC(Cc1ccc(OCc2ccccc2)cc1)Nc1nc(O)c2ccccc2n1` (stereo not given), the inhibition in experiment [1] was 2.96%; in experiment [2], 1.33%; in experiment [3] it was 3.22%.

Regarding `CCCc1cc(OC)c(CC2c3cccc(O)c3CCN2C)cc1OC` (stereo not given), the inhibition in experiment [1] was 0.68%; in experiment [2], 0.4%; in experiment [3] it was -0.12%.

In the case of `COc1ccc2ccccc2c1CCCCN1CCN(CC(c2ccc(F)cc2)N2CCN(C3CCCC3)CC2)CC1` (stereo not given), the inhibition in experiment [1] was determined as 2.16%; in experiment [2], 4.07%; in experiment [3] it was 1.41%.

On to `O=C(N[C@@H](Cc1ccccc1)C(=O)NC1CCCCCC1)c1ccc(O)c(-c2ccc(Cl)c(Cl)c2)c1`, for which the inhibition in experiment [1] came out at 3.99%; in experiment [2], 3.77%; in experiment [3], 3.08%.

Take `Cc1nc2ccc(S(=O)(=O)Nc3ccc(C(=O)N[C@@H](CCC(=O)O)C(=O)O)cc3)cc2c(=O)[nH]1`: the inhibition in experiment [1] was 0.38%; in experiment [2] it was -1.45%; in experiment [3], 0.45%.

Turning to `O=C(NOCCCCOc1ccc(Cl)c(Cl)c1)c1ccccc1`, the inhibition in experiment [1] is -2.66%; in experiment [2] it was -2.61%; in experiment [3] it was -1.29%.

On to `Cc1cccc2nc(-c3cccc(-c4cccc(NC(=O)Nc5ccsc5)c4)c3)[nH]c12`, for which the figures for the inhibition in experiment [1], in experiment [2] and in experiment [3] were 4.96%, 4.46% and 6.15%, respectively.
